GRK2 aptamer HTS = blocks RNA aptamer binding to human GRK2. P25098. bead flow cytometry, FAM-aptamer displacement from GRK2. inhibition of aptamer binding, % at 10 µM. 0.59% of 330,000 active. AID 488847;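 active = inhibition of aptamer binding above 40%, roughly 3 SD of noise, on plates passing a quality check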;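 also: median bead fluorescence of bound FAM aptamer so fluorescent compounds give negative values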
Target sequence (P25098 whole entry, looked up): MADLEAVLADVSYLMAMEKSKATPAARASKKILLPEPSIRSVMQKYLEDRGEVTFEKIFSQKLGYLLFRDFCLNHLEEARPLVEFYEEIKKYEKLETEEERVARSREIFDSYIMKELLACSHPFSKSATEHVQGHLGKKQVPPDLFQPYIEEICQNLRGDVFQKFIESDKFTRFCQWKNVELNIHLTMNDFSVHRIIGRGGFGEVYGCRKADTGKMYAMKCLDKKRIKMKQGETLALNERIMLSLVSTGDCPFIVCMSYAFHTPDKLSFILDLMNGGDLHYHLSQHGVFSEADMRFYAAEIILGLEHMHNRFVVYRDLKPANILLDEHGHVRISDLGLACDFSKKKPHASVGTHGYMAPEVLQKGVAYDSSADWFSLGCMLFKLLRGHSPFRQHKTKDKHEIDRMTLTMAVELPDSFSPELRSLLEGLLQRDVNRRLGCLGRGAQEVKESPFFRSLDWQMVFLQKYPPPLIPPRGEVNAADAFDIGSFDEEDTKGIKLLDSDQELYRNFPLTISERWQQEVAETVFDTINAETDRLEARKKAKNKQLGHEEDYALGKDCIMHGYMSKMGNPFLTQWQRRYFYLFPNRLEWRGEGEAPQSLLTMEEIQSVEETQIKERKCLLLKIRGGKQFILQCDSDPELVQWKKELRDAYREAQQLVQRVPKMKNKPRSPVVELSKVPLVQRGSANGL
Pemphigus Ab inh = inhibitors of pemphigus antibody binding to human desmoglein-3. P32926. DSG3-coupled beads, scFv-anti-DSG3-GFP binding, flow cytometry; stronger effect = lower value. binding (percent of control), % at 10 µM. 0.48% of 310,000 active. AID 588358;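 active = binding more than 3 SD below its plate's average and above zero; inconclusive = below that plate limit but binding exactly zero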;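 also: hits lower antibody fragment binding to DSG3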
PKD1 kinase inh = blocks activity of human protein kinase D1. PKD1 kinase fluorescence polarization assay. inhibition, % (concentration not given with the values). 0.056% of 200,000 active. AID 797
VLA-4 inh = inhibition in a human VLA-4 binding assay | P13612 | VLA-4 expressing cells, ligand binding flow cytometry | inhibition, % (about 7 µM as worked out from the volumes in the protocol) | 0.2% of 330,000 active | AID 2557
LANA-H2B inh = blocks KSHV LANA binding to histone H2A/H2B | 0.6% of 320,000 active | inhibition, % (test concentration not listed) | cell-free LANA-H2A/H2B peptide, fluorescence polarization; in the data active = inhibition mostly above about 10%, no sharp cut-off; inactive = mostly below about 6.7%
HDAC3 inhib = human HDAC3 inhibition. O15379. recombinant HDAC3, fluorogenic peptide/trypsin coupled, fluorescence. inhibition, % at 8.3 µM. 0.15% of 320,000 active. AID 2718; in the data active = inhibition above about 26%, passing the limit was not always enough; inconclusive = no clear call, values can overlap the other calls
GRK2 CP1 = confirmation of human GRK2 inhibitors displacing RNA aptamer; shares compounds with GRK2 aptamer HTS; bead-bound GRK2, FAM-aptamer displacement, flow cytometry; aptamer displacement, % at 10 µM; 4% of 2,000 active; AID 504451;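 active = aptamer displacement above 40%, near three times the noise of non-fluorescent compounds, on plates passing quality checks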;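 also: negative values mostly reflect intrinsic compound fluorescence rather than true enhancement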
Aptamer quench 1 = quenches fluorescent RNA aptamer, GRK2 hit artifact | shares compounds with GRK2 aptamer HTS | Fluorescent RNA aptamer beads, quenching, flow cytometry; stronger effect = higher value | fluorescence change (kMESF span), kMESF (test concentration not listed) | 110 tested, under 10 active | AID 504521;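 active = compounds whose bead fluorescence drops by more than 37 kMESF across the dose range, marking them as dye quenchers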
Aptamer quench SP = quenches fluorescent RNA aptamer, GRK2 hit artifact; fluorescence response (% of DMSO), % at 10 µM; 2,000 tested, under 10 active; shares compounds with GRK2 aptamer HTS; Carboxyfluorescein RNA aptamer on beads, flow cytometry quenching; stronger effect = lower value;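 active = compounds that quench the bead-bound fluorescent RNA probe, cutting fluorescence to under half of the solvent control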;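 also: counterscreen run without GRK2 so only probe quenching by compound is measured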
GRK2 confirm 2 = human GRK2 inhibition confirmation, cherry pick 2 | 360 tested, under 10 active | inhibition of aptamer binding, % at 10 µM | bead-bound GRK2, FAM-aptamer displacement, flow cytometry | shares compounds with GRK2 aptamer HTS;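 active = inhibition of aptamer binding above 40%, about triple the noise seen with nonglowing compounds, on plates passing quality control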;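 also: negative values mostly come from compounds that fluoresce themselves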
FAM quench SP = counter-screen for GRK2 binding hits: quenchers of fluorescent RNA aptamer. shares compounds with GRK2 aptamer HTS. carboxyfluorescein RNA aptamer beads, flow cytometry quenching; stronger effect = lower value. fluorescence response vs DMSO, % at 10 µM. 360 tested, under 10 active. AID 588494;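 active = response vs DMSO under 50%, meaning signal dropped by over half, treated as fluorescence quencher; inconclusive = no clear call, values can overlap the other calls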;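 also: labelled aptamer on streptavidin beads without GRK2 as a quench counter-screen; 100% = bead fluorescence of DMSO wells and lower means quenching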
FAM quench DR = aptamer fluorescence quenching in GRK2 powder counter-screen; 35 tested, under 10 active; shares compounds with GRK2 aptamer HTS; fluorescence ratio to DMSO, % at 11.1 µM; Bead-bound FAM RNA aptamer fluorescence quenching, flow cytometry; stronger effect = lower value;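 active = compounds that dim the fluorescent label, raw bead signal shifting by over 33 units between lowest and highest dose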
An asterisk follows results filed as active; u = inconclusive; x = no result given. This is a sample that favours compounds with a hit; in the whole collection about 1.8% have one here. Rule as the data show it, unless noted: active = inhibition above about 50%; inactive = the rest.

SMILES | GRK2 aptamer HTS | Pemphigus Ab inh | PKD1 kinase inh | VLA-4 inh | LANA-H2B inh | HDAC3 inhib | GRK2 CP1 | Aptamer quench SP | others
O=C(Nc1cccc(-c2ccc(N3CCOCC3)nn2)c1)c1ccccc1 | 0 | 103 | x | 3 | 5 | -6 | 19 | 100 | Aptamer quench 1=-1.6
CCCc1cc(=O)oc2cc(C)cc(OCC(=O)N3CCC(C(N)=O)CC3)c12 | 0 | 96 | x | -12 | 1 | -22 | x | x
CSc1ccccc1C(=O)N1CCc2ccc(NC(=O)c3ccccn3)cc2C1 | x | 98 | x | x | x | x | x | x
Nc1nc(SCc2ccc(Cl)cc2Cl)c2ncn(C3OC(CO)C(O)C3O)c2n1 (stereo unspecified) | x | 110 | x | x | x | x | x | x
CCN(CC)CC(=O)Nc1ccc(C)cc1C(=O)c1ccccc1 | 1 | x | x | 19 | -5 | -8 | x | x
CN(Cc1ccccc1)S(=O)(=O)c1ccc2[nH]cc(C(=O)NCC3CCCO3)c(=O)c2c1 (stereo unspecified) | 45* | 109 | -2 | -9 | 2 | 4 | 2 | 101
C=CCC(CC(O)COCCC)C(=O)NNC(=S)Nc1ccccc1 (stereo unspecified) | 46* | 107 | x | 6 | -2 | 2 | -5 | 92
COC(=O)C(NC(=O)c1ccco1)(Nc1nc(C2CC2)cs1)C(F)(F)F (stereo unspecified) | 90* | 98 | -2 | 11 | -2 | 5 | -4 | 102
c1ccc(CNc2c3ccccc3nc3ccccc23)cc1 | 0 | 93 | x | 20 | -2 | 0 | x | x
COc1ccc(OC)c(C2=NO[C@@H]3C(=O)N(c4cc(Cl)ccc4OC)C(=O)[C@H]23)c1 | 2 | x | -23 | 0 | -4 | -6 | x | x | GRK2 confirm 2=5;FAM quench SP=u
CCOC(=O)Cc1nnc(Nc2cccc(C)c2)c2ccccc12 | 92* | 74 | 0 | 21 | -1 | 5 | 11 | 133
O=C(O)Cc1ccc(-n2cccc2)cc1 | 99* | 99 | -6 | 10 | 2 | 2 | 99* | 121 | Aptamer quench 1=9.5;FAM quench DR=98
C[C@H](NC(=O)c1nc[nH]c1C(=O)N1CCNCC1)C(=O)OC(C)(C)C | 0 | 100 | x | 3 | -2 | 7 | x | x
CC(=O)c1cccc(NC(=O)c2cc(-c3ccc(C)cc3)on2)c1 | 2 | 117 | -19 | -7 | 0 | -4 | -2 | 97
COc1ccc(C(=O)[C@H]2[C@H]3C(=O)N(c4ccc(OC(C)=O)cc4)C(=O)[C@H]3C3C=CC=NN32)cc1 (stereo partly specified) | 0 | 107 | x | -13 | 0 | -7 | x | x
O=C(CN1C(=O)NC2(CCCc3ccccc32)C1=O)c1ccccc1F (stereo unspecified) | 7 | 122 | x | 3 | 4 | 2 | x | x
COc1ccc(NC(=O)CCS(=O)(=O)c2ccc(Br)s2)cc1 | 87* | 116 | x | -7 | 12 | -5 | 43* | 95 | Aptamer quench 1=-2.3;FAM quench DR=97
Cc1[nH][nH]c(=O)c1C(c1ccc(-c2cccc(C(=O)O)c2)o1)c1c(C)[nH][nH]c1=O | 42* | 97 | 1 | -1 | 4 | -5 | x | x | GRK2 confirm 2=10;FAM quench SP=98
Cc1cc2ccccc2n1CCNC(=O)c1ccccc1 | 100* | u | -7 | -16 | 2 | 5 | 29 | 102 | Aptamer quench 1=-1.8
CCCC[N+](C)(C)CCC(=O)NC(C)(C)CS(=O)(=O)[O-] | 40 | 87 | 0 | 29 | -4 | -5 | 27 | 103 | Aptamer quench 1=-236
CC(C)CN(C#N)c1nc(N2CCOCC2)nc(N2CCOCC2)n1 | 0 | 107 | -8 | 21 | 0 | -4 | x | x
COC(=O)Cn1c(CN2CCOCC2)nc2c1c(=O)[nH]c(=O)n2C | 34 | 95 | -6 | 2 | -1 | -2 | -2 | 100
CCc1nnc(NC(=O)CCS(=O)(=O)c2ccccc2)s1 | 0 | x | x | 3 | 6 | -1 | -1 | 100
Cc1cc(=O)n2nc(N3CCCC(C(=O)NCc4ccccc4Cl)C3)sc2n1 (stereo unspecified) | 0 | x | x | -3 | 1 | 7 | -1 | 102
Cc1ccc(C2CC(=O)Nc3cc4c(cc32)OCCO4)s1 (stereo unspecified) | 6 | 124 | -9 | -3 | 1 | 1 | -2 | 101
SMILES | GRK2 aptamer HTS | Pemphigus Ab inh | PKD1 kinase inh | VLA-4 inh | LANA-H2B inh | HDAC3 inhib | GRK2 CP1 | Aptamer quench SP | others
CCc1cccc(C)c1NC(=O)CSc1n[nH]c(N)n1 | 100* | x | x | 8 | -1 | 12 | -4 | 100
COc1ccc(S(=O)(=O)N(C)Cc2ccc3c(c2)OCCO3)cc1 | 42* | 104 | x | -1 | 2 | 5 | -3 | 100
O=C(CCS(=O)(=O)c1ccc(Br)s1)Nc1ccccc1Br | 88* | 84 | 7 | 3 | 0 | -6 | 12 | 94 | Aptamer quench 1=-5.6;FAM quench DR=98
O=C1[C@@H]2Cc3c([nH]c4ccccc34)C(c3cccc(Br)c3)N2C(=O)CN1C1CCN(Cc2ccccc2)CC1 (stereo partly specified) | 0 | 108 | x | 11 | 2 | 1 | -4 | 100
O=C(O)CC/C(=C\c1ccc(N2CCCC2)c([N+](=O)[O-])c1)c1nc2ccccc2s1 | 71* | 100 | 0 | -1 | 3 | 6 | -5 | 100
Cc1onc(-c2ccccc2)c1C(=O)n1nnc2ccccc21 | 3 | 97 | -3 | -4 | 3 | 5 | x | x
COc1ccc(S(=O)(=O)CCC(=O)N(C)c2ccc(OC)cc2OC)cc1 | 2 | 100 | 12 | 12 | 6 | 6 | x | x | GRK2 confirm 2=17;FAM quench SP=101
CCc1cc(=O)oc2cc(C)cc(OCC(=O)NC3CC3)c12 | 0 | 97 | x | 3 | -1 | -6 | x | x
CC(=O)Oc1ccc(C(=O)[C@H]2[C@H]3C(=O)N(c4cccc5ccccc45)C(=O)[C@H]3[C@@H]3C=CC=NN32)cc1 | 73* | 92 | -5 | 11 | 4 | 15 | x | x | GRK2 confirm 2=8;FAM quench SP=101
Cc1ccc(S(=O)(=O)NCC(=O)N2CCOCCOCCOCC2)cc1 | 0 | 94 | x | 5 | 4 | 0 | x | x
CCOc1ccccc1C(=O)NCC(=O)NCCCSc1ccccc1 | 8 | 106 | x | 14 | 4 | -2 | x | x
CC(C)c1ccc(NC(=O)CCc2ccccc2)cc1 | 1 | 95 | x | 13 | -3 | 11 | x | x
COc1cccc(NC(=O)c2sc3ncn(CC(=O)N4CCN(c5ccccn5)CC4)c(=O)c3c2C)c1 | 0 | 102 | x | 3 | 1 | -1 | x | x

Bioassay records as filed in PubChem.
